# Results filed as inconclusive are left out. Calls of active or inactive are those of the source. Unless noted, the call rests on the fitted dose curve; in most records, active means well fitted curve in the direction sought with a large enough effect; inconclusive means small, poorly fitted or top-dose-only effect, or another doubt; inactive means no such curve, though single readings can be large; an effect the other way counts as inactive or inconclusive.
# How the values were obtained:
# [1] = biological target: Cytochrome P450 2C9 (Homo sapiens) (UniProt P11712); assay: qHTS Assay for Inhibitors and Substrates of Cytochrome P450 2C9 (AID 883); further: potency means the concentration at half of the fitted maximal effect; nearly all actives have a fitted effect of over 60% in size
# Summary of the method: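 Human CYP2C9 (10nM) with Luciferin-H at 100uM (its KM) in 25mM KPO4; compound preincubated 10 min at 37C, then NADPH regeneration for 60 min at 37C. Luciferin read by luminescence after detection reagent; normalized to 57uM sulphaphenazole as full inhibition.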
# [2] = biological target: Cytochrome P450 3A4 (Homo sapiens) (UniProt P08684); assay: qHTS Assay for Activators of Cytochrome P450 3A4 (AID 885); further: nearly all actives have a fitted effect of over 65% in size
# Summary of the method: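 Quantitative HTS format: compounds preincubated with 20nM human CYP3A4 and Luciferin-PPXE substrate at KM, reaction started by NADPH regeneration, stopped after 60 min, luciferase luminescence read 20 min later.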
# [3] = biological target: Cytochrome P450 2D6 (Homo sapiens) (UniProt P10635); assay: qHTS Assay for Inhibitors and Substrates of Cytochrome P450 2D6 (AID 891); further: potency means the concentration at half of the fitted maximal effect; nearly all actives have a fitted effect of over 60% in size
# Summary of the method: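 Human CYP2D6 (5 nM) with 30 uM Luciferin-ME EGE (at Km) in 100 mM KPO4, compound preincubated 10 min, then NADPH regeneration system for 60 min at room temperature. Luciferin read by luminescence; normalized to 1.43 uM quinidine.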
# [4] = biological target: Cytochrome P450 2C19 (Homo sapiens) (UniProt P33261); assay: qHTS Assay for Inhibitors and Substrates of Cytochrome P450 2C19 (AID 899); further: potency means the concentration at half of the fitted maximal effect; nearly all actives have a fitted effect of over 60% in size
# Summary of the method: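 5 nM human CYP2C19 with 10uM Luciferin-H EGE (at KM) in 50mM KPO4, compound preincubated 10 min at 37C, then NADPH regeneration for 60 min at 37C. Luciferin read by luminescence after detection reagent; normalized to 57uM ketoconazole as full inhibition.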
# [5] = qHTS Assay for Identification of Small Molecule Antagonists for Thrombopoietin (TPO) Signaling Pathway (AID 918); settings: TPO-dependent cell signaling reporter, antagonist mode; further: potency means the concentration at half of the fitted maximal effect; nearly all actives have a fitted effect of over 60% in size
# Summary of the method: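 Murine Ba/F3 cells stably expressing human TPO receptor and a Glycoprotein IIb promoter–luciferase reporter were IL-3-starved overnight, treated with compounds plus TPO (26 pM final, its EC50) for 24 hrs at 37 C, then read by luminescence.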
# [6] = biological target: Alpha-galactosidase (Coffea arabica) (UniProt Q42656); assay: Counterscreen for Glucocerebrosidase Inhibitors: qHTS Assay for Coffee Bean alpha-Galactosidase at pH 4.5 (AID 957);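 further: series mostly up to about 77 µM; plate controls were enzyme alone for no effect and no enzyme for full effect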
# Summary of the method: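 Green coffee bean enzyme (2 nM final) was incubated with compounds (0.7 nM to 77 uM) and 4-methylumbelliferyl alpha-D-galactopyranoside (80 uM final) in 50 mM citric acid, 0.005% Tween-20, pH 4.5, 20 min at room temperature; AC50 from Hill fits.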
# [7] = biological target: Alpha-galactosidase (Coffea arabica) (UniProt Q42656); assay: Counterscreen for Glucocerebrosidase Inhibitors: qHTS Assay for Coffee Bean alpha-Galactosidase at pH 5.9 (AID 998);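 further: plate controls were uninhibited enzyme for no effect and no-enzyme basal signal for full effect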
# Summary of the method: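 Green coffee bean enzyme (2 nM) with 4-methylumbelliferyl alpha-D-galactopyranoside (80 uM) in 50 mM citric acid, 0.005% Tween-20, pH 5.9, 20 min at room temperature; compounds 0.7 nM–77 uM. Stopped at pH 10, fluorescence Ex365/Em440; Hill-fit AC50.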
# [8] = biological target: DNA repair nuclease/redox regulator APEX1 (Homo sapiens) (UniProt P27695); assay: qHTS Validation Assay for Inhibitors of the Human Apurinic/apyrimidinic Endonuclease 1 (APE1) (AID 1705; further: potency means the concentration at half of the fitted maximal effect)
# Summary of the method: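 Read-out: TAMRA fluorescence (525 nm ex, 598 nm em) from cleavage of a quenched THF abasic-site duplex, 50 nM final; activity taken as intensity change between third and first of three reads 60 s apart.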
# [9] = Counterscreen for APE1 Inhibitors: Fluorescent Dye Displacement Validation Assay (AID 1707); further: potency means the concentration at half of the fitted maximal effect
# Summary of the method: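 ThO 250 nM + dsDNA 50 nM (THF abasic site, 5'-TAMRA), Tris-HCl pH7.5/50mM NaCl/2 mM MgCl2/0.01% Tween-20; compounds pin-transferred; ex 480/em 540 nm endpoint. Neutral = no compound; no-DNA ThO wells = negative control.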
# [10] = qHTS for differential inhibitors of proliferation of Plasmodium falciparum line 7G8 (AID 1815);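 further: potency means the concentration at half of the fitted maximal effect; parasite growth measured after three days of incubation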
# [11] = qHTS for differential inhibitors of proliferation of Plasmodium falciparum line W2 (AID 1883); settings: Potency: Plasmodium falciparum W2 proliferation inhibition;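 further: potency means the concentration at half of the fitted maximal effect; parasites grown with compound for 72 h before lysis and staining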
# [12] = Validation screen for inhibitors of Lassa infection (AID 463096; calls by dose curve; further: on the % scale 0 is the no-effect control and ±100 the full control effect)
# [13] = biological target: DNA polymerase III PolC-type (Bacillus subtilis (strain 168)) (UniProt P13267); assay: qHTS Validation Assay for the Inhibitors of DNA Replication in Gram-Positive Bacteria (AID 485295); further: potency means the concentration at half of the fitted maximal effect
# Summary of the method: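 PicoGreen fluorescence (ex 480–485/em 535–540 nm) reports dsDNA synthesized on ssM13Gori template with dNTPs/NTPs. Enzyme: holoenzyme rebuilt from purified PolC, beta subunit, SSB and primase. Compound preincubated before substrate addition; RT throughout.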
# [14] = biological target: M-phase phosphoprotein 8 (Homo sapiens) (UniProt Q99549); assay: qHTS Validation Assay for Inhibitors for MPP8 Chromodomain Interactions with Methylated Histone Tails (AID 488949); further: potency means the concentration at half of the fitted maximal effect; nearly all actives have a fitted effect of over 55% in size
# Summary of the method: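 AlphaScreen read-out: streptavidin donor and nickel chelate acceptor beads (final 10 ug/mL), 30 min in the dark at RT. Complex of 50 nM MPP8 and 50 nM b-H3(1-18)K9me3 peptide had been exposed to compounds for 30 min beforehand.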
# [15] = biological target: Chromobox protein homolog 1 (Homo sapiens) (UniProt P83916); assay: qHTS Validation Assay for Inhibitors of HP1-beta Chromodomain Interactions with Methylated Histone Tails (AID 488953); further: potency means the concentration at half of the fitted maximal effect; nearly all actives have a fitted effect of over 50% in size
# Summary of the method: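 HP1-beta (50 nM) was preincubated 30 min at room temperature with biotinylated H3(1-18)K9me3 peptide (50 nM) in PBS pH 7.4, 0.01% Tween-20, then with compounds 30 min. AlphaScreen signal was read after streptavidin donor/nickel chelate acceptor beads (10 ug/mL final).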
# [16] = Inducers of the Endoplasmic Reticulum Stress Response (ERSR) in human glioma: Validation (AID 504836); further: 0% is about no effect
# Summary of the method: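 Stably transfected U87-MG glioma cells carrying a GRP78-based luciferase sensor; 16 h compound incubation. Luminescence end-point read 10 min after Bright-Glo addition at room temperature.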
# [17] = qHTS assay for small molecule agonists of retinoid X receptor alpha signaling (AID 588544; calls by dose curve); settings: HEK293T RXRa-UAS-bla, beta-lactamase reporter, 18 h; 530 nm emission
# [18] = biological target: Retinoic acid receptor RXR-alpha (Homo sapiens) (UniProt P19793); assay: as above
# Retinoic acid receptor RXR-alpha (Homo sapiens), sequence (P19793 whole entry, looked up): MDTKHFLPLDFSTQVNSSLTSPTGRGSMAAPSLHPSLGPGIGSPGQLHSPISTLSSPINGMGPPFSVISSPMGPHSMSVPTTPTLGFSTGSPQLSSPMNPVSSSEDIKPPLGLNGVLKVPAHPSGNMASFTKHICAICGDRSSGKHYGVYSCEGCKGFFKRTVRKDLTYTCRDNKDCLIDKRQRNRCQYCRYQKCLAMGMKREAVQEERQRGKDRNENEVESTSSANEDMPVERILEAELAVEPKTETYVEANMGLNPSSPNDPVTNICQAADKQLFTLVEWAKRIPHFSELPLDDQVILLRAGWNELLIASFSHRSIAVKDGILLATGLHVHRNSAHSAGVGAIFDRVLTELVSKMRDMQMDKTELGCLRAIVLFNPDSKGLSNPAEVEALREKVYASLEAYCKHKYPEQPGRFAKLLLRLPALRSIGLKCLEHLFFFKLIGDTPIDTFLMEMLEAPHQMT
# Alpha-galactosidase (Coffea arabica), sequence (Q42656 whole entry, looked up): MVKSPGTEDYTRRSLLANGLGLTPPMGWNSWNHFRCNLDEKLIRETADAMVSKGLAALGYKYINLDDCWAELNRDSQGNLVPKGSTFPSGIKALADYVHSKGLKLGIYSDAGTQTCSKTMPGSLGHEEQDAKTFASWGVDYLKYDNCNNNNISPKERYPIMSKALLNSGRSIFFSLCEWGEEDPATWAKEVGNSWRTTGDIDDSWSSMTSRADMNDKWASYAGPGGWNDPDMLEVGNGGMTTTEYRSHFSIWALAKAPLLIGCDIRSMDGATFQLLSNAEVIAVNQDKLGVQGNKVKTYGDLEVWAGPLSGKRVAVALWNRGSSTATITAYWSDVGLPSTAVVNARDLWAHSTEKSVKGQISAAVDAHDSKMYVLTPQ
# DNA polymerase III PolC-type (Bacillus subtilis (strain 168)), sequence (P13267 whole entry, looked up): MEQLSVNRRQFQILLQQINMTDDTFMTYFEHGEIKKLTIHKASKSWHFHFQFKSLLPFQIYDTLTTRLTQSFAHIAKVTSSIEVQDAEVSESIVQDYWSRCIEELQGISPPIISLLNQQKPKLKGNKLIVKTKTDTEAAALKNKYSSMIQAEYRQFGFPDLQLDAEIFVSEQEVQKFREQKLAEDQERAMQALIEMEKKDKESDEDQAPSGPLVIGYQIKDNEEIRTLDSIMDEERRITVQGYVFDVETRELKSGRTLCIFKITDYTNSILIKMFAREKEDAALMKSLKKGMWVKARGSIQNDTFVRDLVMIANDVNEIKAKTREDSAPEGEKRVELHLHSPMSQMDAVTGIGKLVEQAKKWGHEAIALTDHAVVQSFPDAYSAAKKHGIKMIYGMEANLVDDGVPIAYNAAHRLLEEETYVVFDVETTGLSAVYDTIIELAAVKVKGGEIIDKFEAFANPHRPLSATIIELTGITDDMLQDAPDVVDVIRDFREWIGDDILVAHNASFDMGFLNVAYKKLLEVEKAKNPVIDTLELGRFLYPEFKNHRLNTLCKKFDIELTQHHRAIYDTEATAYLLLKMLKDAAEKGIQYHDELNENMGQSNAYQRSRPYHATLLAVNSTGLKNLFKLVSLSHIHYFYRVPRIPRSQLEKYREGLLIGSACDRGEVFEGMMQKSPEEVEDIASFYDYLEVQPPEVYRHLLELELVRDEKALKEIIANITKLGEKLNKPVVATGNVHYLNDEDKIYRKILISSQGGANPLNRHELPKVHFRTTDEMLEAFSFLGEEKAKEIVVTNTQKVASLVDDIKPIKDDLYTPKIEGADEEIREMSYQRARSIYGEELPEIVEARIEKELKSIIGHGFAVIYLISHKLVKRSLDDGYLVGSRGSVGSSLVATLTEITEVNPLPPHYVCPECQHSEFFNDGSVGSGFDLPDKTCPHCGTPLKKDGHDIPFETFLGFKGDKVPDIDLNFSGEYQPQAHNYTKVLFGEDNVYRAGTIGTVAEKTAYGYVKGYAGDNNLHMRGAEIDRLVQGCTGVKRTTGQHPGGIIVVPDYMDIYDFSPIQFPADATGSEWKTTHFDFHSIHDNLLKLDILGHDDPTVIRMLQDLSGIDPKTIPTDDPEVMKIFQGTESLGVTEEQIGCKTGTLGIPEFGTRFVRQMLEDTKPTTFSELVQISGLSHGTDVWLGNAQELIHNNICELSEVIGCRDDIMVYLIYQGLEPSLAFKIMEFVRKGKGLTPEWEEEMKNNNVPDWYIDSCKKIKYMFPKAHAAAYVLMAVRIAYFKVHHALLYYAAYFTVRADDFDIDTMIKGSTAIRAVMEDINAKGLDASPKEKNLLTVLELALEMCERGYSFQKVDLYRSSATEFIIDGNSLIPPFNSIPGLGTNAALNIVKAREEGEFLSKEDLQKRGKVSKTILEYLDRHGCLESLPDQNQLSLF
# Cytochrome P450 2D6 (Homo sapiens), sequence (P10635 whole entry, looked up): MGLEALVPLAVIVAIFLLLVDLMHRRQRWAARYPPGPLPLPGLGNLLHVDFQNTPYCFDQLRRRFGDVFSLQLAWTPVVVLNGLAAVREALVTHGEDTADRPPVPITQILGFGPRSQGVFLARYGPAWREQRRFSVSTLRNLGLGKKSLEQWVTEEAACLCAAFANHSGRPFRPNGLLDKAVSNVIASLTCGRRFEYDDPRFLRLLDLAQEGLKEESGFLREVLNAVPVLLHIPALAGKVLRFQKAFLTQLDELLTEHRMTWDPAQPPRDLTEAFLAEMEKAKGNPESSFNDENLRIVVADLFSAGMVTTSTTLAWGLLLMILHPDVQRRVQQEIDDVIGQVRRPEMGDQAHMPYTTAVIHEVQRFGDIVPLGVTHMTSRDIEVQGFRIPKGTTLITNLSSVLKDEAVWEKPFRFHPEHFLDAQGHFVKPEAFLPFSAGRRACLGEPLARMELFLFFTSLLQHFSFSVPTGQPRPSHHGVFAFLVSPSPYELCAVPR
# M-phase phosphoprotein 8 (Homo sapiens), sequence (Q99549 whole entry, looked up): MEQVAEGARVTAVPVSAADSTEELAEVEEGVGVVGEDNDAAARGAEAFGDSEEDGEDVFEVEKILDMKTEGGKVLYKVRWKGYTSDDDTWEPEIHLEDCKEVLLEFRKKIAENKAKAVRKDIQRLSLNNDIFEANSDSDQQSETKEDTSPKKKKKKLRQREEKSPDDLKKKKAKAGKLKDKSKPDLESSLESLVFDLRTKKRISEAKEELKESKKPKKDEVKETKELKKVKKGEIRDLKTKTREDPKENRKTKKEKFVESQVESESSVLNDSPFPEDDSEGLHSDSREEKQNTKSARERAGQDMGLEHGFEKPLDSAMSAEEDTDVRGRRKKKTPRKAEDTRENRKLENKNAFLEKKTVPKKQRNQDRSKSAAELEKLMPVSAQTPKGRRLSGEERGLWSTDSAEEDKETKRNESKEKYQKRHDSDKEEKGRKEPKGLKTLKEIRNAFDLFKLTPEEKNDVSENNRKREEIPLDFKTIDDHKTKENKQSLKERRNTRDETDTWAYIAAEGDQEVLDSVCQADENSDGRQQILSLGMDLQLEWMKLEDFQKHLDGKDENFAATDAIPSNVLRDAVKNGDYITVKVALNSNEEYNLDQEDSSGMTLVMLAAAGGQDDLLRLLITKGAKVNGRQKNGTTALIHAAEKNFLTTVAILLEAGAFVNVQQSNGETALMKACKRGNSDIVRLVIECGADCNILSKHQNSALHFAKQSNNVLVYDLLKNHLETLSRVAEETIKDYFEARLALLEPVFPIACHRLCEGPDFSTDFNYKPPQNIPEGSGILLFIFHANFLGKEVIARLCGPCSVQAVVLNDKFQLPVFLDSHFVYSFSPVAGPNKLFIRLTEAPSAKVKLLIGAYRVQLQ
# Cytochrome P450 3A4 (Homo sapiens), sequence (P08684 whole entry, looked up): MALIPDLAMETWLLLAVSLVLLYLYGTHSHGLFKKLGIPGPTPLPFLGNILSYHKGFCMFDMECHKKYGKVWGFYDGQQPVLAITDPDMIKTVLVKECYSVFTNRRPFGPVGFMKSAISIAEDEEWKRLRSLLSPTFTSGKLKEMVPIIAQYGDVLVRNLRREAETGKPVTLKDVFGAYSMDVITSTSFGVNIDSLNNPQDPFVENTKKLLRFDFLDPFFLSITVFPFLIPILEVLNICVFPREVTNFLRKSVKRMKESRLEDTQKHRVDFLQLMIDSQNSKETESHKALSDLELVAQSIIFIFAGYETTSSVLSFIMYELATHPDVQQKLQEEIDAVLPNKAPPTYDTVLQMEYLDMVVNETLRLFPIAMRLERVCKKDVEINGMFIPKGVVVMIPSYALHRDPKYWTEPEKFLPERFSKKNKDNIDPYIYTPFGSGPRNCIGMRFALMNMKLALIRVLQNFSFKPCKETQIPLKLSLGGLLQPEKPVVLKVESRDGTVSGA
# DNA repair nuclease/redox regulator APEX1 (Homo sapiens), sequence (P27695 whole entry, looked up): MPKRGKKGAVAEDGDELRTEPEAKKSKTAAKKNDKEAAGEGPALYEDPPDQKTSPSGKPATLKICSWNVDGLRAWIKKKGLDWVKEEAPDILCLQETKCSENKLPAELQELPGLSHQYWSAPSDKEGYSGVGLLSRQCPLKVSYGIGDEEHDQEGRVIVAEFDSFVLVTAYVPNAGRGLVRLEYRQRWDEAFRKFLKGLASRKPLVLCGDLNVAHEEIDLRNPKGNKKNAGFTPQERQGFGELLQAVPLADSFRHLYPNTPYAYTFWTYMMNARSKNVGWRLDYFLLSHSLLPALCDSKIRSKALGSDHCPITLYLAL
# Cytochrome P450 2C19 (Homo sapiens), sequence (P33261 whole entry, looked up): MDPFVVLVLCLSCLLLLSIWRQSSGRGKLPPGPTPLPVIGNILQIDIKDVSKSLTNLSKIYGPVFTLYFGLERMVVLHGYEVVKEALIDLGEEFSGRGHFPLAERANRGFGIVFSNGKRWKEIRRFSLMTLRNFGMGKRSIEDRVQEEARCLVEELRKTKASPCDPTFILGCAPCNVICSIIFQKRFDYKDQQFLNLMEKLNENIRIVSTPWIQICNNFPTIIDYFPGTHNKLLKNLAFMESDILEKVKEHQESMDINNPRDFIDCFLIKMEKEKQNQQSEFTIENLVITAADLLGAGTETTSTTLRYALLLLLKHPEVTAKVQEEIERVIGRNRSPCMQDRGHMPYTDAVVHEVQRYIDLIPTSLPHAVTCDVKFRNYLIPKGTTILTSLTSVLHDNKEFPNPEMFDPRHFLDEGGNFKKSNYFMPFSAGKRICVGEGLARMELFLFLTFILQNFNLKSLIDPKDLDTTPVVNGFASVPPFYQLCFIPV
compound,measurement,setting,value
Cc1cc(O)c2c(c1)C(=O)c1cc(O)cc(O)c1C2=O,Potency,[1],7.94 µM (active)
same,Potency,[2],inactive
same,Potency,[3],12.6 µM (active)
same,Potency,[4],7.94 µM (active)
same,Potency,[5],12.6 µM (active)
same,outcome,[6],inactive
same,outcome,[7],inactive
same,Potency,[8],35.5 µM (active)
same,Potency,[9],28.2 µM (active)
same,Potency,[10],11.2 µM (active)
same,Potency,[11],14.1 µM (active)
same,Potency,[12],inactive
same,Potency,[13],23.8 µM (active)
same,Potency,[14],10.6 µM (active)
same,Potency,[15],22.4 µM (active)
same,outcome,[16],inactive
same,max response,[17],21.4%
same,outcome,[18],inactive
